The results in this text go back to PubChem BioAssay (EPA / NIEHS).

Read-out in experiment [1]: TIMP metallopeptidase inhibitor 1 (TIMP1), TIMP1 (gene 7076)
Briefly: BSK_hDFCGF_TIMP1: BioMAP Diversity Plus: hDFCGF Assay for TIMP metallopeptidase inhibitor 1 (TIMP1) Biomarker Activity (AID 2283062). Conditions: primary human foreskin fibroblasts; actives raise or lower the signal. Summed up:
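Primary human foreskin fibroblasts in the hDFCGF system were dosed with compound for 24 h, then TIMP-1 was measured by ELISA. Activity was fitted bidirectionally relative to DMSO control; parallel SRB staining assessed cytotoxicity.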

Read-out in experiment [2]: Monokine induced gamma interferon (MIG), CXCL9 (gene 4283)
Briefly: BSK_hDFCGF_MIG: BioMAP Diversity Plus: hDFCGF Assay for Monokine induced gamma interferon (MIG) Biomarker Activity (AID 2283063). The note with it: primary human foreskin fibroblasts; actives raise or lower the signal. Summed up: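 ELISA read-out of MIG from primary human dermal fibroblasts 24 h post-dosing. Gain or loss of signal fitted bidirectionally, DMSO as baseline.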

Read-out in experiment [3]: Vascular cell adhesion molecule 1 (VCAM1), VCAM1 (gene 7412)
Briefly: BSK_hDFCGF_VCAM1: BioMAP Diversity Plus: hDFCGF Assay for Vascular cell adhesion molecule 1 (VCAM1) Biomarker Activity (AID 2283065). The note with it: primary human foreskin fibroblasts; actives raise or lower the signal. The gist of the method: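 Primary human foreskin fibroblasts (hDFCGF system) were dosed with chemical and VCAM-1 was measured by ELISA 24 h later. Bidirectional curve fitting used DMSO as negative control and activity baseline.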

Read-out in experiment [4]: Plasminogen activator inhibitor-1 (PAI1), SERPINE1 (gene 5054)
Briefly: BSK_hDFCGF_PAI1: BioMAP Diversity Plus: hDFCGF Assay for Plasminogen activator inhibitor-1 (PAI1) Biomarker Activity (AID 2283066). The note with it: primary human foreskin fibroblasts; actives raise or lower the signal. The gist of the method:
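PAI-1 levels in human dermal foreskin fibroblasts were quantified by ELISA 24 h after dosing, with gain or loss analysed against DMSO. Overt cytotoxicity was checked by sulforhodamine B total-protein staining in parallel cultures.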

Read-out in experiment [5]: Intercellular Adhesion Molecule 1 (ICAM1), ICAM1 (gene 3383)
The experiment can be described thus: BSK_KF3CT_ICAM1: BioMAP Diversity Plus: KF3CT Assay for Intercellular Adhesion Molecule 1 (ICAM1) Biomarker Activity (AID 2283067). Conditions: primary human keratinocytes with fibroblasts; actives raise or lower the signal. Summed up: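 Human keratinocyte plus foreskin fibroblast primary co-culture was exposed to chemical for 24 h. ICAM-1 was then quantified by ELISA, and the data were fit bidirectionally against DMSO as the negative control and baseline.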

Experiment [6] can be described thus: BSK_KF3CT_SRB: Viability Assessment in the BioMAP Diversity Plus: KF3CT Assay (AID 2283069).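 Also: read 24 h after compound addition.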 Conditions: primary human keratinocytes with fibroblasts. The gist of the method:
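SRB read-out at 560 nm (0.1% stain, TCA-fixed cells) gauges overt cytotoxicity in a human skin keratinocyte–fibroblast co-culture 24 h post-dosing. Signal change was fitted bidirectionally relative to DMSO control.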

Read-out in experiment [7]: Interleukin-1 alpha (IL1a), IL1A (gene 3552)
The experiment can be described thus: BSK_KF3CT_IL1a: BioMAP Diversity Plus: KF3CT Assay for Interleukin-1 alpha (IL1a) Biomarker Activity (AID 2283070). Conditions: primary human keratinocytes with fibroblasts; actives raise or lower the signal. Summed up:
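Primary skin co-culture (keratinocytes, foreskin fibroblasts), 24 h exposure; ELISA for IL-1a; bidirectional curve fit vs DMSO.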

Read-out in experiment [8]: TIMP metallopeptidase inhibitor 2 (TIMP2), TIMP2 (gene 7077)
Briefly: BSK_KF3CT_TIMP2: BioMAP Diversity Plus: KF3CT Assay for TIMP metallopeptidase inhibitor 2 (TIMP2) Biomarker Activity (AID 2283071). Conditions: primary human keratinocytes with fibroblasts; actives raise or lower the signal. The gist of the method: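 TIMP-2 measured by ELISA at 24 h in human keratinocyte/fibroblast primary co-cultures exposed to chemicals. Both increases and decreases were fitted against DMSO. Parallel cultures were stained with SRB for total protein as an overt-cytotoxicity check.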

Read-out in experiment [9]: Transforming growth factor beta 1 (TGFb1), TGFB1 (gene 7040)
The experiment can be described thus: BSK_KF3CT_TGFb1: BioMAP Diversity Plus: KF3CT Assay for Transforming growth factor beta 1 (TGFb1) Biomarker Activity (AID 2283072). Conditions: primary human keratinocytes with fibroblasts; actives raise or lower the signal. The gist of the method: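 ELISA quantifies TGF-b1 at 24 h post-dose in a primary human skin co-culture of keratinocytes and fibroblasts, with gain or loss judged against DMSO. Parallel SRB total-protein staining flags overt cytotoxicity.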

Read-out in experiment [10]: C-C motif chemokine 2 (Homo sapiens) (UniProt P13500)
The experiment can be described thus: BSK_KF3CT_MCP1: BioMAP Diversity Plus: KF3CT Assay for Monocyte Chemoattractant Protein 1 (MCP1/CCL2) Biomarker Activity (AID 2283073). The note with it: primary human keratinocytes with fibroblasts; actives raise or lower the signal. The gist of the method: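 Human keratinocyte plus foreskin fibroblast primary co-culture exposed to chemical for 24 h. MCP-1 levels measured by ELISA. Bidirectional curve fitting relative to DMSO negative control as baseline.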

Read-out in experiment [11]: urokinase plasminogen activator (uPA), PLAU (gene 5328)
The experiment can be described thus: BSK_KF3CT_uPA: BioMAP Diversity Plus: KF3CT Assay for urokinase plasminogen activator (uPA) Biomarker Activity (AID 2283075). Conditions: primary human keratinocytes with fibroblasts; actives raise or lower the signal. Summed up: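 Skin co-culture (keratinocytes + foreskin fibroblasts), human primary; 24 h post-dose; uPA by ELISA; gain/loss fit vs DMSO baseline.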

Read-out in another experiment: CD40, CD40 (gene 958)
Briefly: BSK_LPS_CD40: BioMAP Diversity Plus: LPS Assay for CD40 Biomarker Activity (AID 2283076). Conditions: primary human HUVEC with PBMC; actives raise or lower the signal. Summed up: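 Primary human umbilical vein endothelial cells co-cultured with peripheral blood mononuclear cells, LPS-stimulated, were dosed with chemical and read 24 h later. CD40 levels were measured by ELISA and fitted bidirectionally against DMSO as negative control and baseline.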

Read-out in experiment [12]: E-selectin (Homo sapiens) (UniProt P16581)
Briefly: BSK_LPS_Eselectin: BioMAP Diversity Plus: LPS Assay for Eselectin Biomarker Activity (AID 2283077). The note with it: primary human HUVEC with PBMC; actives raise or lower the signal. The gist of the method:
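Human umbilical vein endothelial cells co-cultured with peripheral blood mononuclear cells under LPS stimulation; E-selectin measured by ELISA 24 h after chemical dosing. Activity fitted bidirectionally against DMSO as negative control and baseline.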

Read-out in experiment [13]: Interleukin-8 (IL8), CXCL8 (gene 3576)
The experiment can be described thus: BSK_LPS_IL8: BioMAP Diversity Plus: LPS Assay for Interleukin-8 (IL8) Biomarker Activity (AID 2283078). Conditions: primary human HUVEC with PBMC; actives raise or lower the signal. Summed up:
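Human umbilical vein endothelial cells co-cultured with PBMC were stimulated with LPS; IL-8 levels were measured by ELISA 24 h after chemical dosing. Activity was fitted bidirectionally against DMSO as negative control and baseline.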

Experiment [14] is described as follows: BSK_LPS_SRB: Viability Assessment in the BioMAP Diversity Plus: LPS Assay (AID 2283079).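 Also: total protein by sulforhodamine B absorbance as a cytotoxicity measure; measured one day after compound addition.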 The note with it: primary human HUVEC with PBMC. Summed up: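 Human umbilical vein endothelial cells co-cultured with PBMC (LPS system) were dosed for 24 h. Total protein was stained with 0.1% sulforhodamine B after 10% TCA fixation, read at 560 nm, and fitted bidirectionally against DMSO baseline.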

Read-out in experiment [15]: Interleukin-1 alpha (IL1a), IL1A (gene 3552)
Briefly: BSK_LPS_IL1a: BioMAP Diversity Plus: LPS Assay for Interleukin-1 alpha (IL1a) Biomarker Activity (AID 2283080). Conditions: primary human HUVEC with PBMC; actives raise or lower the signal. Summed up: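 Human umbilical vein endothelial cells co-cultured with peripheral blood mononuclear cells were LPS-stimulated and exposed to test chemicals for 24 h. IL-1 alpha was quantified by ELISA, with bidirectional curve fitting against DMSO as the negative control and baseline.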

Read-out in experiment [16]: Monocyte Chemoattractant Protein-1 (MCP1), CCL2 (gene 6347)
The experiment can be described thus: BSK_LPS_MCP1: BioMAP Diversity Plus: LPS Assay for Monocyte Chemoattractant Protein-1 (MCP1) Biomarker Activity (AID 2283081).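 As to AC50: co-culture stimulated with LPS; secreted MCP-1 protein quantified by ELISA in culture supernatant.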 The note with it: primary human HUVEC with PBMC; actives raise or lower the signal. The gist of the method:
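HUVEC plus PBMC co-culture (human primary cells, LPS system) exposed to test chemical for 24 h; MCP-1 measured by ELISA. Bidirectional curve fitting against DMSO baseline; parallel SRB total-protein staining flags overt cytotoxicity.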

Read-out in experiment [17]: Matrix Metallopeptidase 1 (MMP1), MMP1 (gene 4312)
The experiment can be described thus: BSK_hDFCGF_MMP1: BioMAP Diversity Plus: hDFCGF Assay for Matrix Metallopeptidase 1 (MMP1) Biomarker Activity (AID 2283064). Conditions: primary human foreskin fibroblasts; actives raise or lower the signal. The gist of the method:
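ELISA read-out of MMP1 from human foreskin fibroblasts (primary skin cells), 24 h post-dose. Gain or loss of signal was fitted bidirectionally versus DMSO negative control; cytotoxicity was checked by SRB in parallel cultures.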

Read-out in experiment [18]: Matrix Metallopeptidase 9 (MMP9), MMP9 (gene 4318)
The experiment can be described thus: BSK_KF3CT_MMP9: BioMAP Diversity Plus: KF3CT Assay for Matrix Metallopeptidase 9 (MMP9) Biomarker Activity (AID 2283074). The note with it: primary human keratinocytes with fibroblasts; actives raise or lower the signal. The gist of the method:
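ELISA read-out of MMP-9 at 24 h post-dosing in a co-culture of human skin keratinocytes and foreskin fibroblasts. Gain or loss of signal was fitted in both directions against DMSO.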

Read-out in experiment [19]: Interferon-gamma inducible Protein 10 (IP10), CXCL10 (gene 3627)
Briefly: BSK_KF3CT_IP10: BioMAP Diversity Plus: KF3CT Assay for Interferon-gamma inducible Protein 10 (IP10) Biomarker Activity (AID 2283068). The note with it: primary human keratinocytes with fibroblasts; actives raise or lower the signal. Summed up:
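In a primary skin co-culture of keratinocytes and fibroblasts, IP-10 is quantified by ELISA at 24 h after dosing. SRB staining of parallel wells monitors overt toxicity. Curves are fitted both directions against DMSO.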

What is called AC50 is the concentration at which the activity in the assay is half-maximal.

Activity calls are given as the source filed them. The calls were made as follows: active = hit-call score of the fitted dose curve at least 0.9, where 1 is the maximum; inactive = score below 0.9.

E-selectin (Homo sapiens), sequence (P16581 whole entry, looked up): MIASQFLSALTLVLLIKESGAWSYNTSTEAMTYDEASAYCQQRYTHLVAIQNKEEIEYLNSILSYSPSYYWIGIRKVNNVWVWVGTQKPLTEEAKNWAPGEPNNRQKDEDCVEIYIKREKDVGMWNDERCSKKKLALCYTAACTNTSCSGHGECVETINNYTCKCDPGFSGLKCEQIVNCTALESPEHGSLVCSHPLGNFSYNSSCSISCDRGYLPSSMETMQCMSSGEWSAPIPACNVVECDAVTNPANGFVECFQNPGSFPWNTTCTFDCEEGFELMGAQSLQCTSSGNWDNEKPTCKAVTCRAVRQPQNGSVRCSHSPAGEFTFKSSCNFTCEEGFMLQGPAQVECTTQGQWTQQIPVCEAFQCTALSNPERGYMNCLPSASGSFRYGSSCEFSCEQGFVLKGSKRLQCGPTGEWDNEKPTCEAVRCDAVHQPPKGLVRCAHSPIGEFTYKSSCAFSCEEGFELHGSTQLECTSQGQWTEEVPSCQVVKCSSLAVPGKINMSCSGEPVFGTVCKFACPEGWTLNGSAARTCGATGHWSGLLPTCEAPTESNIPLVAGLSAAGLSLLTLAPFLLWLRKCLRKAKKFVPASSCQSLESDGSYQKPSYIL

With `COc1ccc(/C=C/S(=O)(=O)NC(=O)c2ccc(C)cc2Cl)cc1`, the result in [1], in [2], in [3], in experiment [4], in experiment [5] and in [6] was inactive. Moreover, the outcome in [8] was “inactive”; in experiment [9], “inactive”; in experiment [10], “inactive”; in [11], “inactive”; in the experiment with CD40, CD40 (gene 958) it was “inactive”; in experiment [12], “inactive”. Besides, the outcome in experiment [13], in [14], in [15] and in experiment [16] was inactive. Also, the AC50 in experiment [7] is 8.09 µM (active).
As to `CC(C)=CCC/C(C)=C/CO`, the outcome in experiment [1], in experiment [2], in experiment [17], in experiment [4], in experiment [5] and in [7] was inactive. For the same compound, the outcome was “inactive” in experiment [8]; “inactive” in experiment [9]; “inactive” in experiment [10]; “inactive” in experiment [18]; “inactive” in [11]; “inactive” with CD40, CD40 (gene 958). For the same compound, the outcome in experiment [13], in experiment [14], in experiment [15] and in experiment [16] was inactive.
For `CC[C@H]1CC[C@H](NCc2cc3c(cc2OC)[C@H]2C[C@H]2C(=O)N3C)[C@H](c2ccccc2)N1`, the result in [1], in experiment [2], in experiment [17], in experiment [4], in experiment [5] and in experiment [19] was inactive. The outcome was “inactive” in experiment [6]; “inactive” in experiment [7]; “inactive” in experiment [9]; “inactive” in experiment [10]; “inactive” in experiment [11]; “inactive” with CD40, CD40 (gene 958). In addition, the result in experiment [13], in experiment [14], in experiment [15] and in experiment [16] was inactive.
Regarding `CNS(=O)(=O)c1cc(C(=O)N2CCC(CCN3C4CCC3CC(n3c(C)nc5ccccc53)C4)(c3cccc(F)c3)CC2)c(Cl)cc1F` (centres undefined), the outcome in [1], in [2], in [17], in experiment [5], in experiment [6] and in [7] was inactive. The result in experiment [10] and in experiment [11] was inactive. Further, the AC50 is 20 µM (active) in [4]; 32.4 µM (active) in experiment [9]; 20 µM (active) with CD40, CD40 (gene 958); 20 µM (active) in experiment [13]; 17.4 µM (active) in [14]; 23.5 µM (active) in experiment [15]. Moreover, the AC50 in experiment [16] was 24.2 µM (active).
